This is a sample that favours compounds with a hit; in the whole collection about 11% have one here.
PI5P4K alpha inh: inhibitors of human PI5P4K alpha; P48426; PI5P4Kalpha enzyme, ADP-Glo luminescence, 60 min; stronger effect = lower value; max response, %; actives 1.2% (n = 330,000); AID 652105; active = max response of -50% or lower; inconclusive = between -30% and -50%; inactive = -30% or higher; also: value at the top dose of about 77 µM; % is scaled to controls: 0 for no effect and ±100 for the full control effect
Target sequence (P48426 whole entry, looked up): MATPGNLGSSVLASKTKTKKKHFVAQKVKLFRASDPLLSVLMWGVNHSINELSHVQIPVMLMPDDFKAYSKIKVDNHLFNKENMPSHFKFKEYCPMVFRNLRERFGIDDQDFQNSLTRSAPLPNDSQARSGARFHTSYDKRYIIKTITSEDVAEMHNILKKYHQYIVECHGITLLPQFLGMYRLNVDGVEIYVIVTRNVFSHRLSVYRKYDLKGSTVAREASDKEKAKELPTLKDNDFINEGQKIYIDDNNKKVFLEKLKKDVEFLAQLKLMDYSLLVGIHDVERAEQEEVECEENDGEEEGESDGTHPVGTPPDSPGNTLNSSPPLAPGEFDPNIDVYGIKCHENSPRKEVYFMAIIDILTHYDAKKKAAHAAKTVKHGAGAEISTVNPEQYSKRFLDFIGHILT
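Quantitative HTS of the MLSMR library against PI5P4Kalpha with substrate. ATP added last at 5 microM final; room temperature, 60 minutes. Remaining ATP depleted, ADP converted and read as luminescence.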
L3MBTL1 inh: blocks human L3MBTL1 | Q9Y468 | AlphaScreen L3MBTL1–H3K9me1 peptide binding | Potency, µM (highest dose often 57.1 µM), without a hit: top-dose activity, negative = inhibition, most hits filed as inhibitors | actives 0.66% (n = 230,000) | AID 485360; also: potency is read from the fitted curve at half-maximal effect; % is scaled to controls: 0 for no effect and ±100 for the full control effect; nearly all actives have a fitted effect of over 60% in size
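Read-out is AlphaScreen signal from streptavidin donor and nickel chelate acceptor beads (10 ug/mL final each) bridging L3MBTL1 (50 nM) and biotinylated K9-monomethylated H3(1-15) peptide (75 nM), after 30 min compound exposure at room temperature.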
BAZ2B inh: BAZ2B (human) inhibition; Q9UIF8; AlphaScreen BAZ2B-H3K14Ac peptide displacement; actives 4.4% (n = 360,000); Potency, µM (top dose mostly 114 µM), for the others: top-dose activity change, negative = inhibition, actives largely listed as inhibitors; also: potency is read from the fitted curve at half-maximal effect; % is scaled to controls: 0 for no effect and ±100 for the full control effect; nearly all actives have a fitted effect of over 60% in size
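Complex of BAZ2B and biotin-H3K14Ac (50 nM apiece) forms over 30 min at RT, then faces library compounds up to 110 uM for another 30 min; AlphaScreen beads added, 20 min dark incubation, luminescence read.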
HP1b chromo inh: HP1-beta chromodomain-methylated histone interaction inhibition; P83916; AlphaScreen HP1-beta / biotin-H3K9me3 peptide binding; actives 0.56% (n = 390,000); Potency, µM (titrated, usually from 114 µM), without a hit: top-dose activity change, negative = inhibition, hits mostly inhibitors; also: potency is read from the fitted curve at half-maximal effect; nearly all actives have a fitted effect of over 70% in size
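AlphaScreen: HP1-beta (50 nM) preformed 30 min with biotin-H3(1-18)K9me3 peptide (50 nM) in PBS pH 7.4, 0.01% Tween-20. Compound added for 30 min at RT, then streptavidin donor/nickel chelate acceptor beads (10 ug/mL) for 30 min.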
JMJD2A Tudor inh: blocks the human JMJD2A Tudor domain; AlphaScreen JMJD2A-Tudor / H3K4me3 peptide binding; Potency, µM (highest dose often 114 µM), without a hit: at the highest dose activity change, negative = inhibition, most hits filed as inhibitors; actives 4.4% (n = 390,000); AID 504339; also: potency is read from the fitted curve at half-maximal effect; % is scaled to controls: 0 for no effect and ±100 for the full control effect; nearly all actives have a fitted effect of over 50% in size
G9a inh: G9a (human) methyltransferase inhibition; Q96KQ7; G9a H3K9 monomethylation, AlphaScreen, 2 h; Potency, µM (titrated, usually from 102 µM), for inactives: top-dose activity, negative = inhibition, hits mostly inhibitors; actives 8.8% (n = 350,000); AID 504332; also: potency is read from the fitted curve at half-maximal effect; % is scaled to controls: 0 for no effect and ±100 for the full control effect; nearly all actives have a fitted effect of over 75% in size
Target sequence (Q96KQ7 913-1193 limits assumed): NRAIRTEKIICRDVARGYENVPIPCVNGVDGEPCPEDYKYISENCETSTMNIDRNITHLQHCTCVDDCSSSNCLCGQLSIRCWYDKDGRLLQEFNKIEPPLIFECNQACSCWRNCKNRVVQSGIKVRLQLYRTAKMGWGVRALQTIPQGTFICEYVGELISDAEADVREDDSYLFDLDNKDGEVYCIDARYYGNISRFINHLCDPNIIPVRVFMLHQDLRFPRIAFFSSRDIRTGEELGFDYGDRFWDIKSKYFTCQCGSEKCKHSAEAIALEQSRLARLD
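Readings reflect AlphaScreen signal from monomethyl-H3K9 antibody detection. HMT at 20 nM; substrate b-H3K9 500 nM; cofactor SAM 20 uM; 2 h RT reaction; compounds tested as titrations in qHTS with 15 min preincubation.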
* marks the source's active call; other numbers are inactive results; ? = inconclusive; . = no result shown; [ ] = remark or other dose. Unless noted, calls follow the shape of the dose curve; as a rule, active = well fitted inhibition curve with a large enough effect; inconclusive = small, poorly fitted or top-dose-only effect; inactive = no such curve, though single readings can be large or run the other way.

SMILES	PI5P4K alpha inh	L3MBTL1 inh	BAZ2B inh	HP1b chromo inh	JMJD2A Tudor inh	G9a inh
COc1ccc(C(=O)/C=C/C(=O)N(CC(=O)NC2CCCCC2)CC2CCCO2)c(O)c1 (stereo not drawn)	3	-11%	-30%	-5%	-20%	8.9µM*
c1ccc2c(-c3ccc(OCCN4CCCCC4)cc3)c(-c3ccsc3)sc2c1	-1	-8%	.	-7%	40µM*	.
O=C1/C(=C/c2cccnc2)CCC/C1=C\c1cccnc1	0	8%	-6%	10%	-24%	-28%
COc1ccc(OC)c(-c2cc(C(=O)NC(C)c3ccccc3)no2)c1 (stereo not drawn)	.	.	0%	24%	-16%	2%[59 µM]
O=C(CCN1C(=O)/C(=C/c2cccs2)SC1=S)N1CCCCC1	2	.	8.9µM*	?	?	10µM*
CCOC(=O)C1=C(CC)Nc2ccccc2N=C1NC(=O)c1ccc(S(=O)(=O)N2CCOCC2)cc1	4	16%	-16%	57%	-10%	12%
CCc1ccc(OCCOCC(O)CNC2CCCC2)cc1 (stereo not drawn)	-1	7%	1%	17%	-1%	7%
CCCCc1cc(-c2n[nH]c(=S)o2)c2ccccc2n1	-56*	.	?	16%	-25%	4.5µM*
COc1ccc(-c2csc3ncnc(N4CCN(c5ccc(OC)cc5)CC4)c23)cc1	1	.	10µM*	?	32µM*	.
COc1cc(C2Nc3ccccc3-c3nnc(SCc4ccc(C)cc4)nc3O2)cc(OC)c1O (stereo not drawn)	.	.	?	13%	?	7.1µM*
Cc1ccc2c(c1)c1c3n2CCNC3CCC1 (stereo not drawn)	16	-5%	?	-8%	?	-17%[59 µM]
CCOc1ccc(CNC(=O)COc2cc(=O)n(C)c3ccccc23)cc1	.	.	-10%	2%	-16%	6%[59 µM]
COC(=O)c1c(NC(=S)Nc2ccc(F)cc2[N+](=O)[O-])sc2c1CCCCC2	8	-1%	?	-31%	?	35µM*
Nc1n[nH]c(-c2ccccc2)n1	-5	1%	-5%	30%	1%	7%[0.501 µM]
COC(=O)c1cc(NC(=O)c2oc(=O)c3ccccc3c2-c2ccccc2)cc(C(=O)OC)c1	.	.	.	10%	-15%	4%[59 µM]
Cc1cccc(N2CCN(CCCNc3ncnc4onc(-c5ccc(Cl)cc5)c34)CC2C)c1 (stereo not drawn)	.	.	?	-21%	?	?
O=c1cc(CO)oc(C(Nc2ccccn2)c2ccsc2)c1O (stereo not drawn)	.	-8%	?	.	.	2µM*
COc1ccc(Nc2cc(C(=O)NCc3cccnc3)c3ccccc3n2)c(OC)c1	.	.	?	.	.	45µM*
OC1CCCN(CC(O)c2ccccc2)C1 (stereo not drawn)	4	.	50µM*	5%	40µM*	3.2µM*
O=C(Nc1nc(-c2ccccc2)cs1)c1cccc([N+](=O)[O-])c1C(=O)O	-1	-6%	2%	34%	-21%	50µM*
COc1ccc(-c2csc(NC(=O)c3ccccc3NS(=O)(=O)c3ccc(F)c(F)c3)n2)cc1	-23	-10%	45µM*	?	56µM*	-37%[12.7 µM]
CCCCC(=O)NC(c1ccccc1)c1ccc2cccnc2c1O (stereo not drawn)	-6	-28%	40µM*	56%	-22%	23%
COc1ccc(N2C(=NC(=O)C3CCCCC3)SC3CS(=O)(=O)CC32)c(OC)c1 (stereo not drawn)	0	.	-28%	6%	28µM*	66%
Cc1ccc(CNC(=O)CCCn2c(=O)c3ccccc3n(CC(=O)Nc3ccc(C)cc3)c2=O)cc1	.	.	-2%	10%	-13%	5%[59 µM]
Cc1ccc(NC(=O)C2CCN(c3cc(C)nc4c(-c5ccc(Cl)cc5)c(C)nn34)CC2)c(C)c1	.	.	-36%	38%	0%	4%[59 µM]
SMILES	PI5P4K alpha inh	L3MBTL1 inh	BAZ2B inh	HP1b chromo inh	JMJD2A Tudor inh	G9a inh
Cc1cc(CNC(=O)[C@]2(C(F)(F)F)C[C@H](CCC3CCCCC3)CCCO2)nn1C	.	.	.	27%	-18%	.
CCn1cc(C(=O)NCCc2ccc(Cl)cc2)c(=O)c2cc(S(=O)(=O)N3CCC(C)CC3)ccc21	.	.	.	24%	-15%	-23%[59 µM]
COc1ccc2c(c1)-c1c(ssc1=S)C(C)(C)N2	.	20µM*	13µM*	16µM*	20µM*	7.9µM*
CC(C)CN1CCNC(=O)C1CC(=O)NCCc1ccc(C(F)(F)F)cc1 (stereo not drawn)	-8	5%	-20%	24%	-3%	?
OC(COC1CCCCC1)CN1CCN(c2ccccc2)CC1 (stereo not drawn)	.	1%	27%	23%	-13%	-25%
Cc1c([N+](=O)[O-])c(C(=O)Sc2ccc(Br)cc2)nn1C	9	-21%	18%	23%	-6%	25µM*
O=C(CSc1nnc(-c2cccc(Cl)c2)o1)Nc1ccc2c(c1)OCCO2	0	5%	1%	28%	-5%	-5%[59 µM]
O=C(O)C(Cc1c[nH]c2ccccc12)N1C(=O)C2C3c4ccccc4C(c4ccccc43)C2C1=O (stereo not drawn)	14	-15%	?	18%	-11%	25µM*
CN(C)CCNC(=O)COc1cccc(Cl)c1	-10	4%	?	3%	-6%[57.1 µM]	22µM*
Cc1ccccc1NC(=O)CCNC(=O)Cn1ccc2ccccc2c1=O	.	.	3%	26%	1%	-1%[59 µM]
CC(=O)Nc1cccc(NC(=S)Nc2ccc(F)c(Cl)c2)c1	-9	-6%	-20%	12%	-34%	?
CC1CN(C(=O)CSc2nnc3c(Cl)cc(Cl)cn23)CC(C)O1 (stereo not drawn)	-7	.	-3%	35%	-2%	79µM*
C/C(=N\NS(=O)(=O)c1c(C)cc(C)cc1C)c1ccncc1	-2	.	-4%	90%	-4%	8.9µM*
COc1ccc(C2NC(=O)NC(O)(C(F)(F)F)C2C(=O)c2ccccc2)cc1OC (stereo not drawn)	.	.	2%	29%	-20%	7%
COc1ccc(CCNC(=O)CN2C(=O)COc3ccc(C)cc32)cc1OC	.	.	9%	30%	-4%	5%[59 µM]
CN1C(=S)SC(C)(NO)C1(C)C (stereo not drawn)	.	4%[11.4 µM]	?	?	22µM*	?
Cc1sc(N)nc1-c1cccc([N+](=O)[O-])c1	.	.	.	-17%	-35%	.
NCCc1nnc(SCC(=O)Nc2cccc(Cl)c2)o1	10	.	?	15%	-22%	50µM*

Assay outcomes: PubChem, National Center for Advancing Translational Sciences (NCATS)
